Compounds with a hit are over-represented: about 17% of the library has one in this group of screens.
TGFb SMAD3 inh = blocks TGF-b signaling. HepG2 CAGA-GFP TGF-b/SMAD3 reporter, GFP fluorescence, 18 h; TGF-beta stimulated, 500 pg/mL final. Potency, µM (highest dose often 46.1 µM), usual class: inhibitors. 410,000 tested, 1.2% active. AID 588855; also: nearly all actives have a fitted effect of over 65% in size
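GFP signal (ex488/em500-530) from TGF-beta-stimulated HEPG2 CAGA-GFP cells, 500 pg/mL final, 18 h at 37 degrees C in DMEM plus 1% FBS, normalized to unstimulated and DMSO-stimulated controls.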
HT1080-NT tox = kills 2HG-producing HT-1080-NT fibrosarcoma cells; Potency, µM (doses to about 46.1 µM), hits mostly cytotoxic; HT-1080-NT fibrosarcoma viability, CellTiter-Glo ATP luminescence, 48 h; AID 686970; 360,000 tested, 1.6% active;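 also: NT is the 2HG producing partner of a matched IDH1 knockdown line; nearly all actives have a fitted effect of over 55% in size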
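HT-1080-NT fibrosarcoma cells (2HG-overproducing), 750 cells/well in RPMI with 5% FBS, dosed after 2 h and incubated 48 h at 37C. CellTiter-Glo luminescence normalized to DMSO and no-cell wells; concentration-response curves fitted and classed.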
TDP1 cell noCPT = qHTS for Inhibitors of human tyrosyl-DNA phosphodiesterase 1 (TDP1): qHTS in cells in absence of CPT; DT40 Tdp1-/- hTDP1 cells, no CPT, ATP luminescence, 48 h; AID 686978, 2013; Potency, µM (highest dose often 46.2 µM), usual class: inhibitors; 420,000 tested, 15% active; also: nearly all actives have a fitted effect of over 55% in size
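Cells were dispensed at 400 per well, compounds added by pin tool, plates incubated ≥48 hr at 37 °C, then CellTiter-Glo added for 30 min at room temperature before luminescence reading. Line: DT40 Tdp1-/- complemented with hTDP1; camptothecin omitted.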
TDP1 cell CPT = growth inhibition of DT40 Tdp1-/-;hTDP1 cells with camptothecin (screen for TDP1 inhibitors); chicken DT40 Tdp1-/-;hTDP1 cells + 20 nM CPT, ATP luminescence, 48 h; Potency, µM (top dose mostly 46.2 µM), actives largely listed as inhibitors; 420,000 tested, 12% active; also: nearly all actives have a fitted effect of over 55% in size
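Cell growth measured by CellTiter-Glo luminescence after a minimum 48 h, 37 C compound exposure with 20 nM CPT in Tdp1-knockout DT40 cells stably expressing hTDP1, seeded 400/well; qHTS titration format.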
HT1080 IDH1KD tx = kills HT-1080 cells with IDH1 knockdown. HT-1080 IDH1 knockdown viability, ATP luminescence, 48 h. Potency, µM (titrated, usually from 46.1 µM), most hits filed as cytotoxic. 360,000 tested, 2% active. AID 686971
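HT-1080-IDH1KD cells (IDH1 knocked down), 750/well in RPMI with 5% FBS, treated with compound 48 h at 37 degrees C. Viability by CellTiter-Glo luminescence, normalised to DMSO and no-cell wells; concentration-response curves classed.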
HepG2 tox = counter-screen for TGF-b inhibitors: cytotoxicity in HepG2 cells. 410,000 tested, 0.76% active. Potency, µM (series often up to 46.1 µM), hits mostly cytotoxic. HepG2 CAGA-GFP viability, ATP luminescence, 18 h
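HepG2 CAGA-GFP cells (1000/well, DMEM with 1% FBS) received compound, then TGF-beta at 500 pg/mL final, and were incubated 18 hours at 37 degrees C. Viability was read by CellTiter-Glo luminescence. Media-only wells were set as complete cell-killing and DMSO as no toxicity.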
Hits are given with their value; – = inactive; ? = inconclusive; · = no result given; [ ] = another dose, or the depositor's remark. Calls follow the shape of the dose curve; as a rule, active = well fitted curve in the direction sought with a large enough effect; inconclusive = small, poorly fitted or top-dose-only effect, or another doubt; inactive = no such curve, though single readings can be large; an effect the other way counts as inactive or inconclusive.

SMILES | TGFb SMAD3 inh | HT1080-NT tox | TDP1 cell noCPT | TDP1 cell CPT | HT1080 IDH1KD tx | HepG2 tox
CC1(C)Cc2nc3sc4c(=O)n(CC(=O)NCc5ccccc5)cnc4c3cc2CO1 | – | 8.91µM | 3.66µM | 4.61µM | 3.55µM | –
CC(=O)N1CCc2c(sc3c2c(=O)n(Cc2ccccc2)c(=O)n3Cc2ccccc2Cl)C1 | – | · | 23µM | ? | · | –
COc1cc(-c2nnc(SCc3c(F)cccc3Cl)o2)cc(OC)c1OC | – | – | 25.9µM | ? | – | –
C=CCOc1nc2c(c(=O)n(C)c(=O)n2C)n1Cc1ccccc1 | – | – | 18µM | 26µM | – | –
CC(=O)Nc1nc(C)c(-c2csc(Nc3ccccn3)n2)s1 | ? | – | 13µM | 10µM | ? | –
Cc1ccc(C(=O)N2CCN(c3ccccc3F)CC2)cc1S(=O)(=O)N1CCOCC1 | – | – | ? | – | – | –
Cc1cc([N+](=O)[O-])nn1CCCC(=O)NCc1ccc(F)cc1 | – | – | – | – | – | –
O=S(=O)(c1cccc(Cl)c1)N1CCN(c2nc(-c3ccccc3)nc3ccccc23)CC1 | – | · | ? | ? | · | –
CC(=O)N1CCCc2cc(S(=O)(=O)N(C)Cc3ccccc3)ccc21 | – | – | 21µM | ? | – | –
O=S(=O)(c1cccc(F)c1)N1CCC(c2nc3ccccc3s2)CC1 | – | · | – | – | · | –
O=C1CS(=O)(=O)N(Cc2cccc(F)c2)c2ccc(Br)cc21 | ? | ? | ? | ? | ? | –
COc1cccc(/C=N/NC(=O)Cn2cnc3c2c(=O)n(C)c(=O)n3C)c1 | – | – | ? | 29µM | – | –
O=Cc1ccc(OCc2nnc(-c3ccccc3Br)o2)cc1 | – | – | – | – | – | –
CCc1c(C2CC2)ncn1Cc1cccc(-c2ccccc2)c1 | · | 21µM | 1.8µM | 1.8µM | 16µM | ·
Cc1cnc(-n2ncc(C(=O)NCCc3cccnc3)c2C)nc1-c1ccc(F)cc1 | · | · | ? | –[9.04 µM] | · | ·
O=C(NCc1ccccc1)c1cnc(N2CCCCC2)c2ccccc12 | – | · | ? | 23µM | · | –
C/C(=N\NC(=O)c1cccnc1)c1ccc(OC2OCCOC2Oc2ccc(/C(C)=N/NC(=O)c3cccnc3)cc2)cc1 (configuration not stated) | – | – | 21µM | ? | – | –
CCc1ccc2nc(NC(=O)c3ccc(N4C(=O)CCC4=O)cc3)sc2c1 | – | – | – | – | – | –
C=CCNc1nc(Nc2ccc(OC)c(OC)c2)c2sc(-c3ccccc3)cc2n1 | – | 5.17µM | 1.64µM | 1.84µM | 5.8µM | –
COc1ccc(OC)c(CCNC(=O)CCCn2c(=O)c3cccn3c3ccccc32)c1 | – | · | 21µM | 18µM | · | –
COc1cccc(NC(=O)C(=O)NCC2CCCN2S(=O)(=O)c2cccs2)c1 (configuration not stated) | – | – | – | – | – | –
CCSc1ccccc1C(=O)Nc1ccc([N+](=O)[O-])cc1OC | – | – | 21µM | ? | – | –
CN(C)C(=O)c1cccc(-c2cccc3nccn23)c1 | – | – | ? | ? | – | –
CCn1c(-c2ccccc2F)nc2cc(C(=O)N3CCCC(CO)C3)cc(NC(C)=O)c21 (configuration not stated) | · | · | – | – | · | ·
NC(N)=Nc1nc2ccc(Cl)cc2c(=O)[nH]1 | – | – | 13µM | ? | – | –
COc1cc(OC)cc(-c2c(C#Cc3ccsc3)c3cc(-c4cnc(OC)nc4)ccc3n2C)c1 | – | – | ? | 16µM | – | –
CCN(CC)CCN(C(=O)c1ccc2c(c1)OCCO2)c1nc2cc(C)cc(C)c2s1 | – | – | ? | 15µM | – | –
C#CC(=O)CCC1CCCN1C(=O)OC(C)(C)C (configuration not stated) | – | – | ? | 14.6µM | – | –

Source: PubChem (National Center for Advancing Translational Sciences (NCATS))
